“And” between values parts separate entries of the source, which are not always exact repeats. Identical values can stand only once. Records with an inconclusive call do not appear. Entries that show only a call come without a potency. The source made the active and inactive calls. The call rests on the fitted dose curve. Residues, ends and D or L forms follow the SMILES beside them.
Potency means the concentration at half of the fitted maximal effect.

A short description of this experiment: qHTS assay to identify small molecule antagonists of the estrogen receptor alpha (ER-alpha) signaling pathway using the BG1 cell line (AID 743080).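 Further: BG1 cells stimulated with 17beta-estradiol alongside compound; nearly all actives have a fitted effect of over 25% in size.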 The settings on record: BG1Luc4E2 ERE-luciferase antagonist mode, luminescence; series mostly up to 70.3 µM. From the text: National Center for Advancing Translational Sciences [NCATS]
NIH Chemical Genomics Center [NCGC]
U.S. Environmental Protection Agency [EPA]
National Institutes of Environmental Health Sciences [NIEHS]
National Toxicology Program [NTP]
U.S. Food and Drug Administration [FDA]
Estrogen receptor (ER), a nuclear hormone receptor, plays an important role in development, metabolic homeostasis and reproduction. Endocrine disrupting chemicals (EDCs) and their interactions with steroid hormone receptors like ER causes disruption of normal endocrine function. Therefore, it is important to understand the effect of environmental chemicals on the ER signaling pathway. To identify ER antagonists, BG1-Luc-4E2 cell line (provided by Dr. Michael Denison from University of California) has been used to screen the Tox21 10K compound library. BG1Luc4E2 cell line endogenously expresses full-length ER-alpha and is stably transfected with a plasmid containing four estrogen responsive elements (ERE) upstream of a luciferase reporter gene.
Tox21 Assay Protocol Summary:
BG1-Luc-4E2 cells were cultured in phenol red free assay medium containing 10% charcoal stripped FBS for 5 days before the assay was performed. The cells were dispensed at 4,000 cells/4 uL of assay medium per well into white wall/solid-bottom 1536-well plates using a Multidrop Combi (ThermoFisher Scientific, Waltham, MA) dispenser. The assay plates were incubated at a 37C and 5% CO2 for 24 h, and then 23 nL of compounds dissolved in DMSO, positive controls or DMSO only was transferred to the assay plate using a Pintool station (Kalypsys, San Diego, CA), followed by addition of 1 uL of 17beta-estradiol in assay medium using a Flying Reagent Dispenser (Aurora Discovery, San Diego, CA). After the plates were incubated at 37 C and 5% CO2 for 21.5 h, 1 uL of CellTiter-Fluor reagent (Promega, Madison, WI) of measuring cytotoxicity was added using Flying Reagent Dispenser (FRD) to each well. The assay plates were incubated at 37 C and 5% CO2 for additional 30 min and the fluorescence intensity was quantified by a ViewLux plate reader (PerkinElmer, Shelton, CT). For measuring luciferase reporter gene activity, 4 uL of ONE-Glo reagent (Promega) was added to each plate using an FRD and luminescence was quantified by a ViewLux plate reader after 30 min incubation at room temperature.
Background: qHTS replaces the single test concentration by a dilution series.
Turning to `NC(=O)c1ccccc1O`, the Potency result is “inactive”.

Consider `NS(=O)(=O)c1cc(C(=O)O)c(NCc2ccco2)cc1Cl`, for which the Potency result is “inactive”.

`Nc1ccn([C@H]2CC[C@@H](CO)O2)c(=O)n1`: the Potency entry was “inactive”.

As for `Cc1cn([C@H]2C[C@H](N=[N+]=[N-])[C@@H](CO)O2)c(=O)[nH]c1=O`, the Potency entry is “inactive”.

`Cc1cc(=O)n(-c2ccccc2)n1C`: the Potency entry was “inactive”.

As to `Cn1c(=O)c2[nH]cnc2n(C)c1=O`, the Potency result is “inactive”.

As to `NC(N)=NC(=O)c1nc(Cl)c(N)nc1N`, the Potency entry was “inactive”.

In the case of `CC(O)C(=O)O` (stereo not given), the Potency entry was “inactive”.

With `CCCC(O)C(CC)CO` (stereo not given), the Potency entry is “inactive”.

Consider `Cn1cc[nH]c1=S`, for which the Potency result was “inactive”.

Regarding `N=C(N)c1ccc(OCCCCCOc2ccc(C(=N)N)cc2)cc1`, the Potency was 11.9 µM (active) and 46.4 µM (active).

For the compound `CCCCC(CC)COC(=O)/C=C/c1ccc(OC)cc1` (stereo not given), the Potency entry is “inactive”.

Consider `Cc1ccc(C)c(OCCCC(C)(C)C(=O)O)c1`, for which the Potency entry is “inactive”.

Take `COC(=O)[C@H](Cc1ccccc1)NC(=O)[C@@H](N)CC(=O)O` (H-Asp-Phe-OMe): the Potency result was “inactive”.

Consider `CCCC(CCC)C(=O)O`, for which the Potency result was “inactive”.

Turning to `NC(N)=O`, the Potency entry was “inactive”.

Consider `Nc1ccc(C(=O)O)cc1`, for which the Potency entry was “inactive”.

For `Cc1ccccc1C(OCCN(C)C)c1ccccc1` (stereo not given), the Potency entry was “inactive”.

Regarding `Cc1cc(=O)[nH]c(=S)[nH]1`, the Potency result was “inactive”.

With `NC(=O)c1cnccn1`, the Potency result is “inactive”.

As for `CC(O)CO` (stereo not given), the Potency result was “inactive”.

In the case of `O=C1CN(/N=C/c2ccc([N+](=O)[O-])o2)C(=O)N1`, the Potency entry was “inactive”.

Turning to `CCCCC1C(=O)N(c2ccccc2)N(c2ccccc2)C1=O`, the Potency entry was “inactive”.

Take `O=c1cc[nH]c(=S)[nH]1`: the Potency result was “inactive”.

In the case of `O=C(O)c1[nH]n(-c2ccc(S(=O)(=O)O)cc2)c(=O)c1N=Nc1ccc(S(=O)(=O)O)cc1`, the Potency result was “inactive”.

For the compound `O=C(O)CCCCC(=O)O`, the Potency result was “inactive”.

Turning to `COc1ccc2[nH]cc(CCNC(C)=O)c2c1`, the Potency result is “inactive”.

On to `CC(C)(Oc1ccc(C2CC2(Cl)Cl)cc1)C(=O)O` (stereo not given), for which the Potency entry was “inactive”.

Turning to `Nc1ccc(S(=O)(=O)c2ccc(N)cc2)cc1`, the Potency result is “inactive”.

`O=c1ccc2ccccc2o1`: the Potency entry is “inactive”.

`CCCNC(=O)NS(=O)(=O)c1ccc(Cl)cc1`: the Potency entry was “inactive”.

In the case of `Nc1ccc(O)c(C(=O)O)c1`, the Potency result is “inactive”.

Regarding `Nc1ccc(S(=O)(=O)Nc2nccs2)cc1`, the Potency result was “inactive”.

With `Cc1noc(NS(=O)(=O)c2ccc(N)cc2)c1C`, the Potency result is “inactive”.

Turning to `CC1(C)[C@@H]2CC[C@@]1(C)C(=O)C2`, the Potency result is “inactive”.

Turning to `O=C(O)CCC(=O)O`, the Potency result is “inactive”.

For `Cc1ccc(S(=O)(=O)NC(=O)NN2CCCCCC2)cc1`, the Potency result is “inactive”.

As to `CC(=O)Nc1nnc(S(N)(=O)=O)s1`, the Potency entry is “inactive”.

With `O=C(O)CS`, the Potency result was “inactive”.

Turning to `NNC(=O)c1ccncc1`, the Potency entry is “inactive”.
